Source: PubChem BioAssay

Test: small-molecule microarray binders of probe aNog, primary screen, biochemical, biotinylated probe, 635/667 nm fluorescence (AID 1115);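 further: probe is biotinylated aNog protein used at 0.15 µg/mL for 1 h at 4 C; z-score combines 667 nm fluorescence of each spot with its signal to noise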
Details: higher = more signal

SMILES | composite z-score
[N-]=[N+]=Nc1ccccc1C[C@@]1(C(=O)N2CCOCC2)N=C(c2ccc(OCCCO)cc2)O[C@@H]1c1ccccc1 | -0.738
[N-]=[N+]=Nc1ccccc1C[C@]1(C(=O)O)COC(c2ccc(OCCCO)cc2)=N1 | 0.253
COCCOC(=O)N1C(=O)[C@@]2(c3cc(C#CC4=CCCCC4)ccc31)[C@H](c1ccccc1OCCO)N1[C@H](c3ccccc3)[C@H](c3ccccc3)OC(=O)[C@H]1[C@@H]2C(=O)N1CCN(c2ncccn2)CC1 | -0.404
O=C1O[C@@H](c2ccccc2)[C@@H](c2ccccc2)N2[C@@H](c3ccc(OCCO)cc3)[C@]3(C(=O)Nc4ccc(C#CC5=CCCCC5)cc43)[C@@H](C(=O)NC[C@H](O)c3ccccc3)[C@H]12 | 1.74
[N-]=[N+]=Nc1ccccc1C[C@]1(C(=O)NCCN2CCOCC2)COC(c2ccc(OCCCO)cc2)=N1 | 0.624
O=C1OCCC=C[C@H]2OC34C=CCN(Cn5nnc6ccccc65)C(=O)[C@H]3N(CCCO)C(=O)[C@@H]4C12 (stereo not given in full) | -0.527
CC(C)[Si](C#C[Si](C(C)C)(C(C)C)C(C)C)(O[C@H](c1ccccc1)c1cn(Cc2ccccc2)nn1)C(C)C | 0.256
CC(C)N1C(=O)C[C@@](C(=O)O)(c2ccc([N+](=O)[O-])cc2)[C@H]1c1ccc(CO)cc1 | -0.409
C=CCC(OC(C)=O)[C@@H]1[C@@H](N(Cc2ccc(-c3ccccc3)cc2)C(=O)c2ccc(-c3ccccc3)cc2)c2cc(OCCCO)ccc2N1C(=O)c1ccc2ccccc2c1 (stereo not given in full) | -0.284
COc1ccc([Si](C)(C)[C@@H]2[C@@H](CCO)O[C@]3(C(=O)N(Cc4ccccc4)c4ccc(N5CCOC5=O)cc43)[C@H]2C)cc1 | 0.0139
[N-]=[N+]=Nc1ccccc1C[C@]1(C(=O)NCC(O)CO)COC(c2ccc(OCCCO)cc2)=N1 (stereo not given in full) | -0.236
CN(C)CCCCCCNC(=O)[C@@H]1C[C@@H]2C(=O)N3CCC[C@H]3C(=O)N2[C@@H]1c1cccc(OCCO)c1 | 0.822
CCOC(=O)C[C@H]1[C@H](OC(=O)c2cc3ccccc3oc2=O)[C@@H](NC(=O)c2ccccc2)c2cc(OCCCO)ccc2N1C(=O)c1ccccc1 | -0.108
O=C1C2C=CC(C(O)c3cccc(O)c3)N(Nc3ccc([N+](=O)[O-])cc3)C2C(=O)N1c1ccccc1 (stereo not given) | -0.163
C=CC[C@@]1(C(=O)NCCCOC)N=C(c2ccc(OCCCO)cc2)O[C@@H]1c1ccccc1 | 0.365
CCCCC(=C=CC[C@H](O)c1ccc(OCCO)cc1)CCO | -0.0007
C=C(C(=O)CC[C@H](OC(=O)c1ccccc1-c1ccccc1C(=O)O)c1cccc(OCCO)c1)C(C)C | -0.1
COC(=O)[C@]1(CCS(=O)(=O)c2ccccc2)N=C(c2ccc(OCCCO)cc2)O[C@@H]1c1ccccc1N=[N+]=[N-] | 0.897

SMILES | composite z-score
C=C(/C(=C/C[C@H](OC(=O)c1ccncc1)c1ccc(CO)o1)c1cnc2ccccc2c1)C(C)C | 0.181
CC[C@@H]1C=C(C(=O)O)[C@H](c2ccc(C#N)cc2)N1S(=O)(=O)c1ccc(C)cc1 | 0.598
CCCCCCCCCCC(O)C1C=CC2C(=O)N(c3ccccc3)C(=O)C2N1Nc1ccc(C#N)cc1 (stereo not given) | -0.889
CC[C@@H]1C=C(C(=O)O)[C@H](c2ccccc2)N1S(=O)(=O)c1ccc(C)cc1 | -0.398
O=C1O[C@H](c2ccccc2)[C@H](c2ccccc2)N2[C@H]1[C@@H](C(=O)O)[C@]1(C(=O)Nc3ccc(C#CCCO)cc31)[C@H]2c1ccccc1OCCO | -0.539
O=C1C2C=CC(C(O)c3ccco3)N(Nc3ccccc3F)C2C(=O)N1c1ccccc1 (stereo not given) | 0.742
COc1ccc([Si](C)(C)[C@@H]2[C@@H](CCO)O[C@]3(C(=O)N(Cc4cccc(NC(=O)[C@H](C)O)c4)c4ccccc43)[C@H]2C)cc1 | 0.638
CC(C)N1C(=O)C[C@@](C(=O)NC2CC2)(c2ccc([N+](=O)[O-])cc2)[C@H]1c1ccc(CO)cc1 | -0.566
Oc1ccc2cc[n+](Cc3cc4c(cc3Br)OCO4)cc2c1 | -0.0546
CCOC(=O)C[C@H]1[C@H](OC(=O)c2ccc(-c3ccccc3)cc2)[C@@H](NC(=O)CC(C)C)c2cc(OCCCO)ccc2N1C(=O)c1ccc2ccccc2n1 | 0.39
CCCCC(CC)C(O)C1C=CC2C(=O)N(c3ccccc3)C(=O)C2N1Nc1ccccc1F (stereo not given) | 1.1
CCOC(=O)C[C@H]1[C@H](OC(=O)c2ccccc2-c2ccccc2)[C@@H](NC(=O)c2ccc3ccccc3n2)c2cc(OCCCO)ccc2N1C(=O)Cc1ccc(OC)cc1 | -0.147
COCCCNC(=O)[C@@]1(CCC(=O)OC(C)(C)C)N=C(c2ccc(OCCCO)cc2)O[C@H]1c1ccccc1N=[N+]=[N-] | -0.261
OCCCC1=CC(c2ccc(CN3CCCC3)cc2)N(Cc2cc3c(cc2Br)OCO3)CC1 (stereo not given) | 0.162
CCOC(=O)C[C@H]1[C@H](OC(=O)Cc2ccc3c(c2)OCO3)[C@@H](NC(=O)C2CCCCC2)c2cc(OCCCO)ccc2N1C(=O)c1ccccc1 | -0.272
COCC(=C=CC[C@H](O)c1ccccc1OCCO)C[C@H](O)c1ccccn1 | -0.173
[N-]=[N+]=NCc1ccccc1[C@@H]1OC(c2ccc(OCCCO)cc2)=N[C@]1(CCS(=O)(=O)c1ccccc1)C(=O)O | 0.592
